Source: PubChem BioAssay AID588342 (National Center for Advancing Translational Sciences (NCATS), 2011)
The campaign covered roughly 360,000 compounds. About 25,000 (6.9%) were called active. About 9% were inconclusive and are not listed. Calls come from the whole dose curve; as a rule, active = well fitted inhibition curve with a large enough effect; inconclusive = small, poorly fitted or top-dose-only effect; inactive = flat fitted curve, though single readings scatter. This excerpt belongs to a sample that is enriched for actives.

Target: Luciferin 4-monooxygenase (Photinus pyralis) (UniProt P08659)
Sequence (P08659 whole entry, looked up): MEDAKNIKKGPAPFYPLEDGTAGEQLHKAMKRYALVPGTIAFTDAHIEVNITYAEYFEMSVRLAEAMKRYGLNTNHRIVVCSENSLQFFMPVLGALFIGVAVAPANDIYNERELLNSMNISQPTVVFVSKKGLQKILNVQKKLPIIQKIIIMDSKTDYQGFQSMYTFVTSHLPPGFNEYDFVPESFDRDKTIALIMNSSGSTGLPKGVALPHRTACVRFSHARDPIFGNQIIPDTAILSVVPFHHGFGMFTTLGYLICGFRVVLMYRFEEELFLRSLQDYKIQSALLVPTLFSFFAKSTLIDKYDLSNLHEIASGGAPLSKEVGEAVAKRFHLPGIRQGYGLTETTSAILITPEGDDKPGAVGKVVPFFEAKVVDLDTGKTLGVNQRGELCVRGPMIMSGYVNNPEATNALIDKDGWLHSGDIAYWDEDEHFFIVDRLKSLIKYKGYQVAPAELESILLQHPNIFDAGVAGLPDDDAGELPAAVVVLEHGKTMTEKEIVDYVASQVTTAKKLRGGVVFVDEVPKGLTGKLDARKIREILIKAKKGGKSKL
Assay: qHTS profiling assay for firefly luciferase inhibitor/activator using purifed enzyme and Km concentrations of substrates (counterscreen for miR-21 project); note: nearly all actives have a fitted effect of over 55% in size;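 for activity change, negative = inhibition: plate controls were vehicle for no effect and reference inhibitor for full effect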
Details: purified FLuc, luminescence inhibition; series mostly up to 57.5 µM; activity change, negative = inhibition: at the top concentration
In short: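 Purified P. pyralis luciferase (10nM final) with 10uM D-luciferin and 10uM ATP (Km levels) in 50mM Tris acetate pH 7.5, 10mM Mg acetate, 0.01% Tween-20, 0.05% BSA; qHTS 6-point titration, ~60 µM downward; luminescence read.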
Potency is the fitted concentration of half-maximal effect.

Structure (SMILES) | Potency | activity change, negative = inhibition
O=C(Nc1ccn(Cc2ccccc2)n1)c1cccc(F)c1 | 4.78 µM (active) | 
COc1ccc(CN(C)C(=O)CC(c2ccccc2)c2ccccc2)cc1 |  | 0.703% (inactive)
COc1ccccc1-c1cc(C(=O)N2CCCCC2)no1 | 5.36 µM (active) | 
CCCn1c(CCNc2nc(-c3ccc(OC)cc3)cs2)nc2ccccc21 |  | 1.09% (inactive)
Cc1cc(C)c2nc(NC(=O)C3CCCO3)sc2c1 (stereo not given) | 3.79 µM (active) | 
CCc1ccccc1NC(=O)c1ccc2snnc2c1 |  | -1.29% (inactive)
COc1ccc(OC)c2sc(N3CCN(C(=O)C4COc5ccccc5O4)CC3)nc12 (stereo not given) |  | -1.76% (inactive)
O=C(CSc1nc(=O)n2ccccc2n1)Nc1ccc2c(c1)OCCO2 |  | -14.3% (inactive)
O=C(C1CCN(c2nnc(-n3cccc3)s2)CC1)N1CCc2ccccc2C1 |  | 1.79% (inactive)
CC1=NNC(=O)C1CCC(=O)N/N=C\c1ccc(Cl)c(Cl)c1 (stereo not given) |  | -6.92% (inactive)
Cc1occc1C(=O)Nc1cccc(Cn2cccn2)c1 |  | 4.82% (inactive)
N=c1c2c(-c3ccccc3)c(-c3ccccc3)n(Cc3ccccc3)c2ncn1CCCO |  | 0.125% (inactive)
COc1cc(CNCCSc2nnnn2C)ccc1OCc1c(F)cccc1Cl |  | 3.54% (inactive)
CC(=O)N1CCN(C(=O)Nc2cccc(C(F)(F)F)c2)CC1 |  | -0.34% (inactive)
Cc1cccc(NC(=S)NC(=O)c2ccc(Br)o2)c1 | 19 µM (active) | 
CC(C)(C)c1ccc(S(=O)(=O)N2CCN(C(=O)c3cc(-c4ccc(Br)cc4)n[nH]3)CC2)cc1 |  | 0.458% (inactive)
Cc1cc(C(F)(F)F)nc(SCC(=O)Nc2nccs2)n1 |  | 6.31% (inactive)
COC(=O)CCC(=O)N1CCCC(CO)(Cc2ccccc2)C1 (stereo not given) | 15.1 µM (active) | 
COc1ccc(Cn2ccn(Cc3cccc(OC)c3)c(=O)c2=O)cc1 |  | 1.98% (inactive)
Cc1ccc(NC(=O)Cn2c(=O)n(-c3ccccc3)c(=O)c3c4c(sc32)CCCC4)cc1 |  | 2.01% (inactive)
COc1ccc(NC(=O)CCNS(=O)(=O)c2ccc3c(c2)CCCC(=O)N3)cc1Cl |  | -9.31% (inactive)
Cc1ccc(-c2nc(Cn3c(=O)cc(-c4ccccc4)c4c(C)nn(C)c43)c(C)o2)cc1 |  | -6.05% (inactive)
c1ccc(NCc2cccc3ccccc23)nc1 |  | -16.5% (inactive)
O=C(CSc1nnc(-c2ccncc2)n1-c1ccccc1)Nc1ccc(Cl)c(Cl)c1 |  | -1.04% (inactive)
CCN(CC)S(=O)(=O)c1ccc2c(c1)N(CC(=O)NCC(C)c1ccccc1)C(=O)CO2 (stereo not given) |  | -3.19% (inactive)
Cc1noc(C)c1COc1cccc(C(=O)Nc2cccnc2)c1 |  | -4.82% (inactive)
Cc1ccc(C)n1-c1nnc(N2CCC(C(=O)NCc3ccc(F)cc3)CC2)s1 |  | -3.4% (inactive)

Structure (SMILES) | Potency | activity change, negative = inhibition
COc1ccc(/C=C/CN2CCN(Cc3ccc(C)cc3)C(CCO)C2)cc1 (stereo not given) |  | -3.37% (inactive)
O=C(Cc1ccc(Cl)cc1)Nc1ccc2nn(-c3ccc(Cl)cc3)nc2c1 |  | -0.963% (inactive)
O=C(NCCc1csc(-c2ccccc2)n1)c1ccccc1F | 26.9 µM (active) | 
COc1ccc(C)cc1NC(=O)c1cc(-c2ccccc2)nc2c1cnn2C(C)C |  | 1.45% (inactive)
COc1cc(/C=N/NC(=O)Cc2ccccc2)cc(OC)c1OC |  | -1.02% (inactive)
COc1ccc(-c2cc(-c3ccc(F)cc3)nc3c2COc2ccccc2-3)cc1 |  | 2.55% (inactive)
CCN1CCCC1CNC(=O)c1cc2cc(OC)c(OC)cc2[nH]1 (stereo not given) |  | 0.324% (inactive)
CC(C)Sc1ncnc2c1cnn2-c1ccccc1 | 1.51 µM (active) | 
CCc1nc2cccnc2n1-c1ccc(CC(=O)Nc2c(C)cccc2C)cc1 |  | -0.458% (inactive)
O=C(CN1C(=O)COc2ccc(Cl)cc21)Nc1ccc(N2CCOCC2)cc1 |  | -0.823% (inactive)
Cc1cccc(Cn2c(CN3CCC(C(=O)NCc4ccccc4Cl)CC3)cc3ccccc32)c1 |  | -0.0278% (inactive)
CCOC(=O)c1cc2c(=O)n3ccccc3nc2n(CC2CCCO2)c1=NC(=O)c1ccc(C(C)(C)C)cc1 (stereo not given) |  | 1.25% (inactive)
Cc1ccc(-c2nn(-c3ccccc3)cc2C(=O)Nc2cccc(S(=O)(=O)N3CCOCC3)c2)cc1 |  | -3.14% (inactive)
O=C(c1cc2cc(Br)cc(Br)c2oc1=O)N1CCOCC1 |  | 0.0137% (inactive)
COc1ccc(S(=O)(=O)n2nc(C)c(S(=O)(=O)N3CCCCCC3)c2C)cc1 |  | 4.77% (inactive)
O=C(CNC(=O)OCc1ccccc1)NC1CCCCNC1=O (stereo not given) |  | -1.31% (inactive)
CCOc1ccc(NC(=O)CCC(=O)N/N=C/c2ccc([N+](=O)[O-])s2)cc1 |  | 5.81% (inactive)
Cc1c(C(=O)NCc2ccccc2Br)oc2ccc3c(c12)C(=O)CC(C)(C)O3 | 1.69 µM (active) | 
O=C(CCNS(=O)(=O)c1ccccc1C(F)(F)F)Nc1ccncc1 |  | 6.96% (inactive)
CCc1cccc(CC)c1NC(=O)Cn1c(=O)c(-c2cc(C)ccc2NC(C)=O)nc2ccccc21 |  | 3.12% (inactive)
COc1ccccc1NC(=O)c1cc(C2CC2)nc2c1c(C)nn2-c1ccc(C)cc1 |  | 2.95% (inactive)
CC(C)c1ccc(/C=C2\NC(=O)NC2=O)cc1 | 21.3 µM (active) | 
O=C(CCN1C(=O)c2ccccc2C1=O)C1=NN[C@@H]2C(=O)N(c3ccc(F)cc3)C(=O)[C@H]12 |  | -0.377% (inactive)
COc1ccccc1C1=CC(=O)C[C@H](c2ccc(F)cc2)C1 |  | 9.97% (inactive)
Cc1ccc(C(=O)Nc2c(C(=O)NC(C)(C)C)oc3ccccc23)cc1 |  | 2.44% (inactive)
CC(C)(C)c1ccc(NC(=O)NCc2ccco2)cc1 | 23.9 µM (active) | 
CC1CCCN(c2nc3c(S(=O)(=O)c4ccc(C(C)C)cc4)nnn3c3ccsc23)C1 (stereo not given) |  | 5.49% (inactive)

Structure (SMILES) | Potency | activity change, negative = inhibition
O=C(Nc1cccc(C(=O)NC2CC2)c1)c1ccc(F)c(S(=O)(=O)N2CCOCC2)c1 |  | 1.1% (inactive)
Cc1cc(C)c2nc3nc(C)cc(C)c3c(N)c2c1 | 15.1 µM (active) | 
CC(CO)N1CCS(=O)(=O)CC1 (stereo not given) |  | 5.19% (inactive)
CCOCCOC(=O)C1=C(C)NC(=O)NC1c1ccc2c(c1)OCO2 (stereo not given) |  | -0.485% (inactive)
CCOC(=O)c1c(C)[nH]c(CCC(=O)Nc2ccc(OC)c(OC)c2)c1C |  | -6.27% (inactive)
CCOC(=O)c1cc(-c2ccc(OC)c(S(=O)(=O)Nc3ccc(OC)cc3OC)c2)on1 |  | -6.63% (inactive)
Cc1cc[n+](-c2[nH]c(=O)sc2/C=N/NC(=O)c2ccccc2[O-])cc1C |  | 0.934% (inactive)
CC(Oc1ccccc1[N+](=O)[O-])C(=O)N/N=C/c1ccoc1 (stereo not given) |  | 2.82% (inactive)
O=S(=O)(c1ccc(Br)c2ccccc12)N1CCOCC1 |  | 1.95% (inactive)
O=C(c1ccc(Cl)c(S(=O)(=O)N2CCCCC2)c1)N1CCCCCC1 |  | -0.389% (inactive)
COc1ccc(/C=N/OCC(=O)N(Cc2ccccc2)c2ccccc2C(=O)O)cc1 |  | 1.35% (inactive)
COc1ccc(CNC(=O)C(C)n2nc(C)c3c(C)n(-c4ccccc4)nc3c2=O)c(OC)c1 (stereo not given) | inactive | 
CC1(C)CC(=O)C=C(c2cccc3c2Oc2ccccc2S3)C1 |  | -3.41% (inactive)
COc1ccc(CCNC(=O)c2cnc3sc(N4CCCCCC4)nn3c2=O)cc1OC |  | -0.514% (inactive)
COc1ccccc1-c1sc2ccccc2c1-c1ccc(C(C)=O)cc1 | 15.1 µM (active) | 
COc1cccc(C(=O)N2CCC(n3nccc3NC(=O)C3CCOC3)CC2)c1 (stereo not given) |  | 1.7% (inactive)
CC(NC(=O)COC(=O)c1cc(=O)[nH]c2ccccc12)c1ccccc1 (stereo not given) |  | -7.16% (inactive)
Cc1cc2ccccc2n1CCC(=O)O |  | 0.677% (inactive)
COc1ccc(C(=O)CCC(=O)Nc2cccnc2)c(OC)c1 |  | -7.14% (inactive)
CCc1ccc(S(=O)(=O)Nc2cc3c(C(=O)OCc4ccccc4)c(C)oc3c3ccccc23)cc1 |  | -0.765% (inactive)
Cc1ccc(Cc2nc3ccccc3nc2SCC(=O)Nc2cccc(C(F)(F)F)c2)cc1 |  | 1.52% (inactive)
O=C(CNC(=O)C1COc2ccccc2O1)N/N=C/c1cc(Br)c(O)c(Br)c1 (stereo not given) |  | -14.6% (inactive)
Cc1ccc2nc(-c3ccc(Br)cc3)cn2c1 | 0.0849 µM (active) | 
COCCCNC(=O)CNC(=O)c1nn(-c2ccc(OC)cc2)c(=O)c2ccccc12 |  | -0.501% (inactive)
COc1ccc(C(=O)C[n+]2ccc(C)cc2)cc1 |  | 8.37% (inactive)
COc1cccc(-c2nc(CS(=O)(=O)CC(=O)N3CCN(c4cc(C)ccc4C)CC3)c(C)o2)c1 |  | -13.9% (inactive)
CCc1nnc(SCc2nc(-c3cccc(C)c3)oc2C)c2cc3sc(C)cc3n12 |  | -0.968% (inactive)

Structure (SMILES) | Potency | activity change, negative = inhibition
C=CCN(CC=C)S(=O)(=O)c1ccc(C(=O)Nc2sc3c(c2C(N)=O)CCCCC3)cc1 |  | -4.48% (inactive)
CC(=O)OC1=C(C(C)=O)N(Cc2ccccc2)S(=O)(=O)c2ccccc21 |  | -2.47% (inactive)
O=C(NCCCN1CCN(c2cccc(Cl)c2)CC1)c1nnc(Cc2ccc(F)cc2Cl)o1 |  | -10.2% (inactive)
O=C(c1cc(-c2ccccc2O)on1)N1CCCC1 | 6.75 µM (active) | 
CC(C)=C1SC(N2CCN(c3ccc(C)c(Cl)c3)CC2)=NC1=O |  | -0.828% (inactive)
Cc1ccc(OC(=O)c2c(C)nn(-c3ccccc3)c2C)cc1 | 13.5 µM (active) | 
COc1ccccc1Nc1ncnc2c1oc1ccccc12 | 13.5 µM (active) | 
COc1ccc(OCc2cccc(C(=O)N3CCCC3)c2)cc1 | 8.49 µM (active) | 
Cc1ccc(-c2noc(-c3ccccc3C(=O)NCC3CCCO3)n2)cc1 (stereo not given) | 4.78 µM (active) | 
COc1ccc(C2=Nc3cc(C)ccc3OC2)cc1 | 0.379 µM (active) | 
CN(C)c1cccc(C(=O)N2CCC(n3nccc3NC(=O)C3CCOC3)CC2)c1 (stereo not given) |  | -0.997% (inactive)
Cc1cccc(NC(=O)c2cccnc2Cl)n1 |  | 2.18% (inactive)
O=[N+]([O-])/C=C/c1ccc2c(ccn2Cc2ccccc2)c1 | 13.5 µM (active) | 
CN1C(=O)/C(=C\c2ccc(-c3ccccc3)o2)SC1=S | 2.39 µM (active) | 
CCOC(=O)c1ccc(NC(=O)CC2C(=O)N(c3cccc(OC)c3)C(=O)N2C2CCCCC2)cc1 (stereo not given) |  | -2.48% (inactive)
CCc1cccc(NC(=O)CN(c2ccc(C)c(C)c2)S(=O)(=O)c2ccsc2C(=O)OC)c1 |  | -0.926% (inactive)
O=C(NC(=S)Nc1ccc(Cl)cc1Cl)C1CC1 | 21.3 µM (active) | 
Cc1ccc(Cn2c(=O)n(Cc3nc(-c4ccccc4)no3)c(=O)c3cc4c(cc32)OCO4)cc1 |  | -5.64% (inactive)
O=C(CN1CCN(c2ccccn2)CC1)N1CCc2ccccc21 |  | 5.78% (inactive)
O=C(NCCCN1CCCC1=O)c1ccc(S(=O)(=O)Nc2ccccc2)cc1 |  | -0.641% (inactive)
COc1ccc(C(=O)Nc2nonc2-c2ccc(OC)c(OC)c2)cc1Cl |  | -5.4% (inactive)
Cc1ccc(C(=O)Nc2ccc(C(=O)O)cc2)cc1S(=O)(=O)Nc1ccccc1 |  | -16.6% (inactive)
Cc1ccnc(N2C(=O)c3ccc([N+](=O)[O-])cc3C2=O)c1 |  | -0.44% (inactive)
O=C(COC(=O)C1(c2ccc(F)cc2)CCCC1)N1CCNC1=O |  | 2.21% (inactive)
